In PubChem BioAssay AID1203 (The Scripps Research Institute Molecular Screening Center, 2008):
The campaign covered roughly 200,000 compounds. About 80 (0.04%) were called active. For the sample, actives were picked, then their nearest neighbours and some compounds at random. Unmarked numbers belong to inactive results.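 The calls were made as follows: active = activation above the mean across all tested compounds plus 3 SD, cutoff set per campaign (cut at about 5.5% in these data); inactive = the rest.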

Assay: Hsp70 transcriptional activators, primary screen, cell-based, HeLa, Hsp70 promoter luciferase, luminescence, 10 µM (AID 1203);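 also: 100% = MG132 at 30 µM as the positive control and 0% = DMSO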
Details: HeLa Hsp70 promoter luciferase reporter, at 10 µM, stronger effect = higher value, scaled: vehicle 0, proteasome-inhibitor control 100%
With `CCCOC1CCCN(Cc2cn(C)nc2-c2ccccc2F)C1` (centres undefined) the activation was -0.04%.
For `O=C(CSc1nncs1)NC1CCCc2ccccc21` (centres undefined), the activation was -0.09%.
With `CCOC(=O)c1cnc2c(c(C)nn2CC)c1Cl` the activation was -0.38%.
Molecule `COc1ccc(NC(=S)NCCNC(C)=O)cc1` has an activation of 0.67%.
Molecule `Cc1cccc(C)c1NC(=S)N(Cc1cccnc1)Cc1ccccc1Cl` has an activation of -0.11%.
Molecule `OCCC1CN(Cc2ccccc2-c2ccco2)CCN1Cc1ccsc1` (centres undefined) has an activation of -0.08%.
Work on `Cc1ccc(NC(=O)OCc2cncs2)cc1` yielded an activation of 0.06%.
Work on `CCN1CCN(C(=O)CN(C)S(=O)(=O)c2ccc3ccccc3c2)CC1` yielded an activation of -0.21%.
With `C=CCN(c1ccc(Cl)cc1)S(=O)(=O)c1cccc(C(=O)OCC(=O)N(C)C)c1` the activation was -0.3%.
Molecule `Cc1ccc(-n2c(SCC(=O)N3c4ccccc4Sc4ccccc43)nnc2-c2ccncc2)cc1` has an activation of -0.33%.
In the case of `COc1ccc(COC(=O)N/N=C(\C)CC(=O)Nc2ccc(Cl)cc2)cc1`, the activation is reported as -0.38%.
In the case of `CCCNCc1cc(OCC)c(OCC(=O)Nc2ccccc2)cc1Br`, the activation is reported as -0.15%.
With `COCCn1c(C)cc(C(=O)CSc2nc3ccccc3c(=O)n2C(C)COC)c1C` (centres undefined) the activation was 8.58% (active).
Work on `CC1CN/C(=C\C(=O)c2ccc(Br)cc2)C(=O)N1` (centres undefined) yielded an activation of -0.31%.
For `COc1ccc(S(=O)(=O)N(C)CC(=O)N2CCCC2)cc1Cl`, the activation was -0.1%.
Molecule `CCCN(CC1COc2ccccc2O1)C(=S)Nc1ccc(C)cc1` (centres undefined) has an activation of -0.24%.
For `COc1ccc(NC(=O)CSc2nnc(-c3ccccc3F)n2C2CC2)cc1S(N)(=O)=O`, the activation was -0.2%.
For `O=C(/C=C/Sc1ncn[nH]1)c1ccc(Cl)cc1`, the activation was 26.9% (active).
`CC(NC(=S)Nc1ccc(OC(F)F)cc1)c1ccc(F)cc1` (centres undefined) gave an activation of -0.29%.
`O=C(COc1ccc(Cl)cc1[N+](=O)[O-])N1CCCCC1` showed an activation of 0.04%.
In the case of `COC(=O)CN1C(=S)N(c2ccccc2)C(=O)C1CC(=O)Nc1ccc(Cl)cc1` (centres undefined), the activation is reported as -0.13%.
In the case of `Cc1ccc(-c2ccc(/C=N/NC(=O)CN3CCOCC3)o2)cc1[N+](=O)[O-]`, the activation is reported as -0.19%.
Molecule `Cc1cccc(CSc2nnc(C)c(=O)n2N)c1` has an activation of -0.18%.
With `O=C(Nc1ccccc1Cl)/C(Cl)=C(\Cl)S(=O)c1ccccc1` (centres undefined) the activation was 26.1% (active).
`Cc1ccc(C)c(-n2cc(CN3CCN(C(=O)c4ncn[nH]4)CC3)c(-c3ccccc3)n2)c1` showed an activation of -0.1%.
`NS(=O)(=O)c1cccnc1Nc1cccc(Cl)c1` gave an activation of 0.75%.
`CC(=O)c1ccccc1NC(=O)CC1(CC(=O)O)CCCCC1` showed an activation of -0.11%.
For `CNC(=S)N1CCN(c2ccccn2)CC1`, the activation was 0.23%.
`Cc1ccc(N(Cc2cc3ccccc3[nH]c2=O)C(=O)c2cccs2)cc1` showed an activation of -0.18%.
